Whole data set: some 33,000 sequences, median “E-score (-0.5 to 0.5)” near -0.043, cut for the highest 2% near 0.37. Only a selection was taken, and the highest values are over-represented in it overall.

The experiment deals with T1, Upc2 (UniProt Q12151).
T1 sequence: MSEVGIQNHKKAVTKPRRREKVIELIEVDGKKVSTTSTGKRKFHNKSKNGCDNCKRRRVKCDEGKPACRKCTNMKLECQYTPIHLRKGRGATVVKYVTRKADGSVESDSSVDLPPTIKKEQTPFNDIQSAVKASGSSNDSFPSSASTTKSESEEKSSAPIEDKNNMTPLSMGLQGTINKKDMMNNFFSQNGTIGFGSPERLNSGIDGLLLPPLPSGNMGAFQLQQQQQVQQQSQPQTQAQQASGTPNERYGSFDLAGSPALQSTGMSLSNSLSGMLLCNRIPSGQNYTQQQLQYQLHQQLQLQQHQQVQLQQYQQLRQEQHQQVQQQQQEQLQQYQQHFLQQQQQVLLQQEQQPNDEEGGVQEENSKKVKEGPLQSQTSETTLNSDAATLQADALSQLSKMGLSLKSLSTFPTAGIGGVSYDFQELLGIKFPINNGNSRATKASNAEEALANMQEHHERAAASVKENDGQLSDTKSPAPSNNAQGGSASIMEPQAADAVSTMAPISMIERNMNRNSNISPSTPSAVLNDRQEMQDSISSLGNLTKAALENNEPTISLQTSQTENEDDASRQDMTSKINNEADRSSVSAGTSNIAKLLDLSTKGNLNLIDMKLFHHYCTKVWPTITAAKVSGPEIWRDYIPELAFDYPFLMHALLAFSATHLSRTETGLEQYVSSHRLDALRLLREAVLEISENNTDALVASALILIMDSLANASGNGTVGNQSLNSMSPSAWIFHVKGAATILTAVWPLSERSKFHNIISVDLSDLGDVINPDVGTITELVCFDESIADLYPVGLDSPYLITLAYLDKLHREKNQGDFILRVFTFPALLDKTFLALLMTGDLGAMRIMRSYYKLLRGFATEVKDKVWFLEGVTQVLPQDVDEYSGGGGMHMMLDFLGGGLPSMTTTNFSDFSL
The experiment can be described thus: PBM E-score (8-mer binding enrichment) (E-score (-0.5 to 0.5)); higher = stronger / more preferred TF binding. The following applies: protein concentration: 200 nM; construct: GST-full length. Here is the method:
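Universal 'all 10-mer' protein binding microarrays (Agilent AMADID 015681) probed with GST-tagged S. cerevisiae TFs (full-length or DBD) made by in vitro transcription/translation (PURExpress), about 100-200 nM. Bound TF was detected with fluorescent anti-GST. Each ungapped 8-mer (which stands for itself and its reverse complement) is scored by the PBM enrichment score (E-score), a modified Wilcoxon-Mann-Whitney statistic from -0.5 to +0.5, computed with the Universal PBM Analysis Suite. Scale: above 0.35 generally sequence-specific binding.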
Regarding CACGAGTG, the “PBM E-score” value came out at 0.0785. Take TACATCGA: the “PBM E-score” value was determined as 0.038. As to AATCGTTA, the “PBM E-score” value was 0.292.

On to CCTTTATC, for which the “PBM E-score” value was -0.132. With GATTCGTA the figure was 0.438; with TCGTATCA, 0.463; with ATGTATAC, 0.263. In the case of GGTAGTTA, the “PBM E-score” value stood at -0.14.

On to AATGGAGT, for which the “PBM E-score” value was -0.266. Turning to GAAGAAGC, the “PBM E-score” value came out at -0.195. AGCCAATC: the “PBM E-score” value was -0.0383. Next, TGCGTAAA: 0.294. As for ACCGAGAT, the “PBM E-score” value is 0.126.

CTTCGTAC: the “PBM E-score” value stood at 0.458.

For the sequence GCTACGAC, the “PBM E-score” value worked out at 0.379. With CCACGACA the figure was -0.131; with GCCTCCCC, -0.149; with GCAGTAGC, -0.174. Next, GATGGTAC: 0.139; CTACCATC: 0.00378. In the case of GTGTCGCA, the “PBM E-score” value is 0.0927.

As for GCCACATA, the “PBM E-score” value amounted to -0.153. On to CGCAACGC, for which the “PBM E-score” value is 0.0437. Take ACATACGT: the “PBM E-score” value came out at 0.239. For TAACGGGA, the “PBM E-score” value is 0.0733.

For the sequence TGACGACA, the “PBM E-score” value was 0.0658.

Regarding TTCCGGAA, the “PBM E-score” value was -0.206.

As to GATACGTA, the “PBM E-score” value was found to be 0.254.

As to GTTCGTAA, the “PBM E-score” value came to 0.424. For CGACTTTC, the “PBM E-score” value amounted to 0.0358. As for GGTACAAA, the “PBM E-score” value turned out to be 0.0128. With GGTCGTAC the figure was 0.462. Next, GGTCGCAC: 0.138. On to ACTGTACG, for which the “PBM E-score” value was found to be 0.433.

For AGTCGTGA, the “PBM E-score” value is -0.0656. Regarding GACCGTGA, the “PBM E-score” value was -0.166. Take GATCTCTA: the “PBM E-score” value amounted to -0.0508.

As to AGAACACC, the “PBM E-score” value is -0.039. With AGTATGGC, the “PBM E-score” value turned out to be -0.129. Regarding CGCATAGA, the “PBM E-score” value worked out at 0.158.

For the sequence ATATACGC, the “PBM E-score” value is 0.387.

Take AACGACCC: the “PBM E-score” value was 0.365.

With GTGTTCAA, the “PBM E-score” value was found to be -0.00045. Next, TGTACAAA: 0.0122. As to TCCGACCA, the “PBM E-score” value was 0.0761. With GTCTCACA the figure was -0.0791; with CAGTACGG, 0.257; with ACACGATA, 0.15.

For ACCGAACG, the “PBM E-score” value is 0.269. With AGTAAACA the figure was 0.0452. With AACCGGCT the figure was -0.239; with CTAAACTC, 0.0155; with AGCGAGCG, 0.281. Next, AACCCAAC: 0.00517; CCGCTTCA: -0.0583. In the case of ACTACGAC, the “PBM E-score” value came to 0.272. As for AGCAGAAG, the “PBM E-score” value was -0.255. Turning to ACTATCAG, the “PBM E-score” value was found to be -0.196.

CGTATAAC: the “PBM E-score” value worked out at 0.478. With GGTTTGCA the figure was 0.0633.

As to CCGCTTAA, the “PBM E-score” value was determined as 0.268. Next, ACAAACGC: 0.225.

Turning to ACCTATAC, the “PBM E-score” value stood at 0.382. CGTTTGAA: the “PBM E-score” value is 0.35. With TAATGTAA the figure was -0.0142; with GAATCGTA, 0.387; with CGTCGTTA, 0.376. With GAGTGAGA the figure was -0.214. With GGTATACA the figure was -0.0256. As to TATACGGA, the “PBM E-score” value was 0.47. For GGTTTACA, the “PBM E-score” value was -0.0166. Next, ACGAGTTA: 0.392. Turning to ACCGAAAT, the “PBM E-score” value stood at 0.141. With ATACGATG the figure was 0.473; with GCCACAGA, -0.149; with GCGTACTA, 0.0874. With CACATACC the figure was -0.12; with CATCGTCG, 0.106.

AAAATCCT: the “PBM E-score” value was 0.0605. As to CCTTGCAA, the “PBM E-score” value amounted to -0.115. Next, CAAACGAA: 0.467. Consider AAGGGGGC, for which the “PBM E-score” value was 0.0404. In the case of GTTGTGAA, the “PBM E-score” value was 0.00742. Next, CACGATAC: 0.197; AACGAAGC: 0.408. Turning to ATTCGAAC, the “PBM E-score” value stood at 0.119. On to CACGAATA, for which the “PBM E-score” value was 0.175. Next, CCGAGTCC: -0.0483.

The record behind these values is the supplement of paper PMC3334620.
